Measurements: PubChem BioAssay (EPA / NIEHS)
Activity calls are given as the source filed them. Rule for the calls: active = hit-call score of the fitted dose curve at least 0.9, where 1 is the maximum; inactive = score below 0.9.

Legend:
[1] = read-out: TIMP metallopeptidase inhibitor 2 (TIMP2), TIMP2 (gene 7077); test: BSK_KF3CT_TIMP2: BioMAP Diversity Plus: KF3CT Assay for TIMP metallopeptidase inhibitor 2 (TIMP2) Biomarker Activity (AID 2283071); details: primary human keratinocytes with fibroblasts; actives raise or lower the signal
Procedure, shortened: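 Keratinocyte–fibroblast co-culture, 24 h exposure; TIMP-2 ELISA, DMSO-normalised bidirectional fit. Parallel SRB (0.1%, TCA-fixed, 560 nm) total-protein staining gauges cytotoxicity.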

[2] = read-out: Transforming growth factor beta 1 (TGFb1), TGFB1 (gene 7040); test: BSK_KF3CT_TGFb1: BioMAP Diversity Plus: KF3CT Assay for Transforming growth factor beta 1 (TGFb1) Biomarker Activity (AID 2283072); details: primary human keratinocytes with fibroblasts; actives raise or lower the signal
Procedure, shortened: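 Signal changes in either direction, relative to DMSO, define activity here. TGF-b1 is read by ELISA from a human keratinocyte-fibroblast co-culture 24 h post-dose.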

[3] = read-out: C-C motif chemokine 2 (Homo sapiens) (UniProt P13500); test: BSK_KF3CT_MCP1: BioMAP Diversity Plus: KF3CT Assay for Monocyte Chemoattractant Protein 1 (MCP1/CCL2) Biomarker Activity (AID 2283073); details: primary human keratinocytes with fibroblasts; actives raise or lower the signal
Procedure, shortened: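 Biomarker MCP-1 is measured by ELISA in primary human keratinocytes co-cultured with foreskin fibroblasts, 24 h after chemical treatment; DMSO serves as the negative control and activity baseline.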

[4] = read-out: Matrix Metallopeptidase 9 (MMP9), MMP9 (gene 4318); test: BSK_KF3CT_MMP9: BioMAP Diversity Plus: KF3CT Assay for Matrix Metallopeptidase 9 (MMP9) Biomarker Activity (AID 2283074); details: primary human keratinocytes with fibroblasts; actives raise or lower the signal;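 for AC50: MMP9 protein level quantified by ELISA in the co-culture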
Procedure, shortened: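 Human keratinocyte and foreskin fibroblast co-culture exposed to chemicals for 24 h; MMP9 biomarker measured by ELISA, bidirectional fitting relative to DMSO; cytotoxicity tracked by SRB total protein staining in parallel cultures.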

[5] = read-out: urokinase plasminogen activator (uPA), PLAU (gene 5328); test: BSK_KF3CT_uPA: BioMAP Diversity Plus: KF3CT Assay for urokinase plasminogen activator (uPA) Biomarker Activity (AID 2283075); details: primary human keratinocytes with fibroblasts; actives raise or lower the signal
Procedure, shortened: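 Primary human keratinocyte/foreskin fibroblast co-culture exposed to chemical; uPA measured by ELISA at 24 h. Bidirectional fit versus DMSO, with parallel SRB total-protein staining for cytotoxicity.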

CD40, CD40 (gene 958) [6] = test: BSK_LPS_CD40: BioMAP Diversity Plus: LPS Assay for CD40 Biomarker Activity (AID 2283076); details: primary human HUVEC with PBMC; actives raise or lower the signal
Procedure, shortened: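 Using a multiplexed primary human co-culture (umbilical vein endothelium plus PBMC), CD40 was read by ELISA 24 h after dosing, with cytotoxicity tracked by sulforhodamine B staining of parallel cultures and activity fitted bidirectionally versus DMSO.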

[7] = read-out: E-selectin (Homo sapiens) (UniProt P16581); test: BSK_LPS_Eselectin: BioMAP Diversity Plus: LPS Assay for Eselectin Biomarker Activity (AID 2283077); details: primary human HUVEC with PBMC; actives raise or lower the signal
Procedure, shortened: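 Dose chemical onto LPS-driven HUVEC/PBMC co-culture; after 24 h, run ELISA for E-selectin; fit up- and down-going responses relative to DMSO control.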

[8] = read-out: Interleukin-8 (IL8), CXCL8 (gene 3576); test: BSK_LPS_IL8: BioMAP Diversity Plus: LPS Assay for Interleukin-8 (IL8) Biomarker Activity (AID 2283078); details: primary human HUVEC with PBMC; actives raise or lower the signal
Procedure, shortened: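 In this LPS system, chemical-treated human umbilical vein endothelium/PBMC co-cultures were harvested at 24 h for IL-8 ELISA.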

[9] = BSK_LPS_SRB: Viability Assessment in the BioMAP Diversity Plus: LPS Assay (AID 2283079); details: primary human HUVEC with PBMC;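 note: total protein by sulforhodamine B absorbance as a cytotoxicity measure; measured one day after compound addition; fitted in both directions against DMSO so loss or gain of signal counts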
Procedure, shortened: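 Cytotoxicity endpoint in human endothelial–PBMC co-culture: 24 h exposure, then SRB (0.1%) staining, 560 nm read.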

[10] = read-out: Interleukin-1 alpha (IL1a), IL1A (gene 3552); test: BSK_LPS_IL1a: BioMAP Diversity Plus: LPS Assay for Interleukin-1 alpha (IL1a) Biomarker Activity (AID 2283080); details: primary human HUVEC with PBMC; actives raise or lower the signal
Procedure, shortened: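 Primary human HUVEC and PBMC co-culture stimulated with LPS is dosed and harvested at 24 h. Both increases and decreases in ELISA-measured IL-1a are scored relative to DMSO.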

[11] = read-out: Monocyte Chemoattractant Protein-1 (MCP1), CCL2 (gene 6347); test: BSK_LPS_MCP1: BioMAP Diversity Plus: LPS Assay for Monocyte Chemoattractant Protein-1 (MCP1) Biomarker Activity (AID 2283081); details: primary human HUVEC with PBMC; actives raise or lower the signal;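 for AC50: secreted MCP-1 protein quantified by ELISA in culture supernatant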
Procedure, shortened: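 Values derive from bidirectional fitting against DMSO of ELISA-measured MCP-1 in a human primary endothelial and mononuclear cell co-culture, 24 h after chemical addition under LPS activation.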

[12] = BSK_LPS_PGE2: BioMAP Diversity Plus: LPS Assay for Prostaglandin E2 (PGE2) Biomarker Activity (AID 2283082); details: primary human HUVEC with PBMC; actives raise or lower the signal;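 for AC50: secreted prostaglandin E2 measured by ELISA in LPS-stimulated co-culture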
Procedure, shortened: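 Endpoint derived from bidirectional curve fitting versus DMSO of ELISA-measured PGE2 in LPS-stimulated human primary vascular co-culture (HUVEC with PBMC) harvested at 24 h.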

[13] = read-out: Macrophage colony-stimulating factor (MCSF), CSF1 (gene 1435); test: BSK_LPS_MCSF: BioMAP Diversity Plus: LPS Assay for Macrophage colony-stimulating factor (MCSF) Biomarker Activity (AID 2283083); details: primary human HUVEC with PBMC; actives raise or lower the signal
Procedure, shortened: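 Bidirectional fit versus DMSO of ELISA-measured M-CSF in co-cultured human umbilical vein endothelial cells and PBMC, sampled 24 h after dosing.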

[14] = read-out: Tissue Factor, F3 (gene 2152); test: BSK_LPS_TissueFactor: BioMAP Diversity Plus: LPS Assay for Tissue Factor Biomarker Activity (AID 2283084); details: primary human HUVEC with PBMC; actives raise or lower the signal
Procedure, shortened: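 Read-out: CD142 ELISA, 24 h. System: LPS-driven human endothelial/PBMC co-culture. Analysis: up- or down-signal fitted against DMSO.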

[15] = read-out: Tumor necrosis factor (Homo sapiens) (UniProt P01375); test: BSK_LPS_TNFa: BioMAP Diversity Plus: LPS Assay for Tumour Necrosis Factor alpha (TNFa) Biomarker Activity (AID 2283085); details: primary human HUVEC with PBMC; actives raise or lower the signal
Procedure, shortened: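 Primary human vascular co-culture of HUVEC and PBMC; TNFa ELISA 24 h after treatment, analysed as increase or decrease relative to DMSO control.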

CD38, CD38 (gene 952) = test: BSK_SAg_CD38: BioMAP Diversity Plus: SAg Assay for CD38 Biomarker Activity (AID 2283087); details: primary human HUVEC with PBMC; actives raise or lower the signal
Procedure, shortened: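 Fluorescence ELISA of cell-surface CD38 served as the read-out, with either increase or decrease fitted against DMSO controls. Cells were a human umbilical vein endothelium plus PBMC co-culture under SEB/TSST-1 stimulation, measured 24 h after dosing.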

CD40, CD40 (gene 958) [16] = test: BSK_SAg_CD40: BioMAP Diversity Plus: SAg Assay for CD40 Biomarker Activity (AID 2283088); details: primary human HUVEC with PBMC; actives raise or lower the signal
Procedure, shortened: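 Endpoint derived by fitting increases or decreases versus DMSO controls. CD40 is detected by fluorescence ELISA in a human vascular co-culture of endothelium and PBMC at 24 h.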

CD69, CD69 (gene 969) = test: BSK_SAg_CD69: BioMAP Diversity Plus: SAg Assay for CD69 Biomarker Activity (AID 2283089); details: primary human HUVEC with PBMC; actives raise or lower the signal;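 for AC50: cell surface CD69 protein quantified by ELISA with fluorescence detection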
Procedure, shortened: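 Values derive from bidirectional fitting relative to DMSO vehicle. Cells: umbilical vein endothelium plus peripheral blood mononuclear cells, treated 24 h before fluorescent ELISA for CD69.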

[17] = read-out: Monocyte Chemoattractant Protein-1 (MCP1), CCL2 (gene 6347); test: BSK_SAg_MCP1: BioMAP Diversity Plus: SAg Assay for Monocyte Chemoattractant Protein-1 (MCP1) Biomarker Activity (AID 2283090); details: primary human HUVEC with PBMC; actives raise or lower the signal
Procedure, shortened: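 MCP-1 levels in the endothelial–PBMC SAg co-culture were quantified by ELISA at 24 h post-dosing; both increases and decreases versus DMSO scored. Cytotoxicity monitored by SRB total protein in parallel cultures.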

[18] = read-out: Vascular cell adhesion molecule 1 (VCAM1), VCAM1 (gene 7412); test: BSK_LPS_VCAM1: BioMAP Diversity Plus: LPS Assay for Vascular cell adhesion molecule 1 (VCAM1) Biomarker Activity (AID 2283086); details: primary human HUVEC with PBMC; actives raise or lower the signal
Procedure, shortened: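 Primary human vascular co-culture (umbilical vein endothelium plus PBMC) stimulated with LPS received chemical; 24 h later VCAM-1 was read by ELISA. Overt cytotoxicity was assessed by sulforhodamine B staining of parallel cultures at the same time point.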

Measured: AC50

Chain of E-selectin (Homo sapiens) (P16581 whole entry, looked up): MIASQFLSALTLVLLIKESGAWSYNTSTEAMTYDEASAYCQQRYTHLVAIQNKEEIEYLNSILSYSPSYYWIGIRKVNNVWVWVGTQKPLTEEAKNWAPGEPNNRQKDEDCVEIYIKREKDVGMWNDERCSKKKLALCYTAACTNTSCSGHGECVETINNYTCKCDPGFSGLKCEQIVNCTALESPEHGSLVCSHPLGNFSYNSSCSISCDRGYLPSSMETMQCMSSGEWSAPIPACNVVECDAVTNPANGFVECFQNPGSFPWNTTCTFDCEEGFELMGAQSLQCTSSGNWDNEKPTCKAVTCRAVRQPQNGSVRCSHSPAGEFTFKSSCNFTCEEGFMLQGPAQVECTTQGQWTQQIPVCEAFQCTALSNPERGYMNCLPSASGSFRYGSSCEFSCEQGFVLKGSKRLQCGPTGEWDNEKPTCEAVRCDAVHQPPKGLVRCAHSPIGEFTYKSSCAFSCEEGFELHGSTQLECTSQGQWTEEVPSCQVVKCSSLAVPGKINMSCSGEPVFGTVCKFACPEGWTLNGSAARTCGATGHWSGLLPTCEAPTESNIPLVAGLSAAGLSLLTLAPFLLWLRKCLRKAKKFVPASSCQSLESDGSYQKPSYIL
Chain of Tumor necrosis factor (Homo sapiens) (P01375 whole entry, looked up): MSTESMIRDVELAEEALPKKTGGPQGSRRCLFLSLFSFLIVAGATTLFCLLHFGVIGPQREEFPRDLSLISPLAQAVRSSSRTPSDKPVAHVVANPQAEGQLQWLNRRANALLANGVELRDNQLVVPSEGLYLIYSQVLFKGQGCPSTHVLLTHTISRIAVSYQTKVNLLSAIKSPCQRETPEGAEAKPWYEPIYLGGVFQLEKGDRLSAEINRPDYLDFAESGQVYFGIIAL

Nc1cnn(-c2ccccc2)c(=O)c1Cl
not listed: [18]
inactive: all other assays above

CC1(C)C(C=C(Cl)Cl)C1C(=O)OC(C#N)c1cccc(Oc2ccccc2)c1 (stereo not given)
active: [9] 3.97 µM | [12] 4.89 µM | [15] 0.838 µM
not listed: CD38, CD38 (gene 952)
inactive: all other assays above

CCOP(=O)(OCC)Oc1nc(Cl)c(Cl)cc1Cl
inactive: [2] | [7] | [8] | [10] | [11] | [12] | [13] | [14]
active: [1] 32.9 µM | [3] 21.5 µM | [4] 8.58 µM | [5] 9.55 µM | CD40, CD40 (gene 958) [6] 19.5 µM | [9] 10.7 µM | [15] 35.9 µM | [18] 16.7 µM | CD38, CD38 (gene 952) 29.6 µM | CD40, CD40 (gene 958) [16] 20 µM | CD69, CD69 (gene 969) 23.1 µM | [17] 23.9 µM

Cc1ccc(N=CN(C)C=Nc2ccc(C)cc2C)c(C)c1
inactive: [2] | [3]
active: [1] 26.2 µM | [4] 31.3 µM | [5] 26.9 µM | CD40, CD40 (gene 958) [6] 29.5 µM | [7] 31.1 µM | [8] 33.6 µM | [9] 31.7 µM | [10] 30.2 µM | [11] 31.7 µM | [12] 11.6 µM | [13] 32.6 µM | [14] 32.6 µM | [15] 33.6 µM | [18] 26.6 µM | CD38, CD38 (gene 952) 29.1 µM | CD40, CD40 (gene 958) [16] 31.9 µM | CD69, CD69 (gene 969) 31.5 µM | [17] 30.9 µM

CCOP(=S)(OCC)Oc1nc(Cl)n(C(C)C)n1
active: [12] 14.1 µM
not listed: [18]
inactive: all other assays above

O=c1n(Cl)c(=O)n(Cl)c(=O)n1Cl
active: [14] 0.966 µM | [17] 11.6 µM
not listed: CD38, CD38 (gene 952) | [18]
inactive: all other assays above
